Among all 2,400 compounds or so, about 1,100 (46%) were called active. So high a share suggests a set chosen from earlier hits. These entries were drawn from the full list. A number with no mark means an inactive call.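 Rule for the calls: active = inhibition above the run cutoff, the mean inhibition of all test compounds plus 3 SD (cut at about 49% in these data); inactive = the rest.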
Target: Trace amine-associated receptor 1 (Homo sapiens) (UniProt Q96RJ0)
Test: loss of beta-PEA response after agonist pre-exposure – cell-based, fluorescence, tachyphylaxis, counter-screen for TAAR1 agonist project, confirmation (AID 651951);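 note: beta-PEA stimulus applied at its EC80; loss of beta-PEA calcium signal after compound pretreatment read as receptor desensitization; 0% = DMSO with beta-PEA at EC80 and 100% = DMSO alone without agonist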
Conditions: CHO RD-HGA16 hTAAR1, Fluo-8 calcium, at 3 µM, active compounds read high

Chain of Trace amine-associated receptor 1 (Homo sapiens) (Q96RJ0 whole entry, looked up): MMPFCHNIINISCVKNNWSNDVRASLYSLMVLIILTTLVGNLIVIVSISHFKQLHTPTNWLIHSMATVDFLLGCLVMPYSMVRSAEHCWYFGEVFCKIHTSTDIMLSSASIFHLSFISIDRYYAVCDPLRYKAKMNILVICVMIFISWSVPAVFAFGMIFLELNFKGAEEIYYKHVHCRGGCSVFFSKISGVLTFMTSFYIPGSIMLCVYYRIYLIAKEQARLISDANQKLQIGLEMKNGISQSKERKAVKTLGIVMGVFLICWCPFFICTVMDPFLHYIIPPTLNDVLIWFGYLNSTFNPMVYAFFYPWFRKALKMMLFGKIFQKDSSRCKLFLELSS

SMILES	inhibition
CCC(c1nnnn1Cc1ccco1)N(CCc1ccccc1)Cc1cc2ccc(OC)cc2[nH]c1=O (stereo unspecified)	13.2%
CCCCCc1c(-c2ccc(OC)c(OC)c2)ncn1CCc1ccccc1OC	97.1% (active)
CC(Oc1ccc(Cl)cc1)C(=O)OCC(=O)Nc1ncc(Cl)cc1Cl (stereo unspecified)	7.27%
COc1ccc(C(=O)NC(=S)NNC(=O)c2c(-c3ccccc3)noc2C)cc1	29.8%
CCCSc1nc2c(c(=O)n(C)c(=O)n2C)n1Cc1ccc(C)cc1	37.9%
Cc1ccc(Sc2cc(N3CCOCC3)nc(-c3ccccc3)n2)cc1	7.49%
CCCn1c(O)c(CN2CCCC(C)C2)c(C)c(C#N)c1=O (stereo unspecified)	55.8% (active)
Cc1cccc(NC(=O)C(C)N2C(=O)C3C4CC(C(Br)C4Br)C3C2=O)c1 (stereo unspecified)	52.5% (active)
CCc1ccc(-c2nn(-c3ccccc3)cc2CSC(=N)N)cc1	25.1%
CCCCC(=O)NNC(=S)NC(=O)C(c1ccccc1)c1ccccc1	107% (active)
O=C(COC(=O)Cc1ccccc1F)NCCc1ccccc1	86% (active)
CC(=O)Oc1ccc(Cn2c(C)c(C(=O)NCc3ccc(C#N)cc3)sc2=O)cc1	72.9% (active)
CSc1nc(N)c(C#N)c(-c2ccccc2Cl)c1C#N	24.1%
C#CCOc1ccc(/C=C2/C(=O)NN(c3ccccc3)C2=O)cc1OC	39%
CCN(CC)c1ccc2oc(=O)c(C)nc2c1	25.7%
Cc1cc(C)c2cc(C#N)c(N3CCNCC3)nc2c1	79.8% (active)
COc1ccc(C(=O)NNC(=S)NC(=O)c2ccccc2)cc1	76.1% (active)
Cc1c(CNCCc2ccccc2)c(C(=O)O)c(C)n1-c1ccccc1	53.7% (active)
COc1ccc(C(=O)CN2C(=O)NC(C)(c3ccc(C)cc3)C2=O)cc1OC (stereo unspecified)	10.7%
Nc1cccc2c1C(=O)N(Cc1nnc(-c3ccccc3Br)o1)C2=O	26.5%
c1ccc(Nc2nc(N3CCOCC3)c3ccccc3n2)cc1	93% (active)
O=C(O)C1C2C=CC(O2)C1C(=O)NCCc1cccc(Cl)c1 (stereo unspecified)	92.1% (active)
Cc1ccc(NC(=O)CCN2CCc3ccccc3C2)cc1	78% (active)
Cc1ccc(S(=O)(=O)N(CC(=O)N2CCc3ccccc3C2)c2cccc(Cl)c2)cc1	29.8%
CCc1ccccc1S(=O)(=O)Cc1ccc(C(=O)NCCc2ccccc2)o1	77.1% (active)
O=C(CSc1nc(-c2ccco2)cc(C(F)(F)F)n1)NCc1cccs1	-5.52%
